Potency, outcome and max activation data for 8 molecules are collected here from PubChem BioAssay (Tox21).

Values without a mark were called inactive. Records with an inconclusive call do not appear. The source made the active and inactive calls. Unless noted, calls come from the whole dose curve; as a rule, active = well fitted curve in the direction sought with a large enough effect in the repeat runs; inconclusive = weak or mixed curves; inactive = no such curve, though single readings can be large; an effect the other way counts as inactive or inconclusive.

The target of assay [1] is Progesterone receptor (Homo sapiens) (UniProt P06401). The assay is described as follows: qHTS assay to identify small molecule agonists of the progesterone receptor (PR) signaling pathway (AID 1346784; calls by dose curve; note: nearly all actives have a fitted effect of over 30% in size). The method in brief:
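Cells (PR-UAS-bla HEK 293T, GripTite) were plated in assay medium containing 2% charcoal-stripped FBS and incubated 6 hr. Test compounds in DMSO were added for 16 hr at 37C. FRET substrate was then loaded for 2 hr at room temperature before fluorescence reading.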
For orientation: qHTS replaces the single test concentration by a dilution series.

For assay [2] the target is unchanged. Description: qHTS assay to identify small molecule antagonists of the progesterone receptor (PR) signaling pathway (AID 1346795; active = well fitted inhibition curve with a large enough effect in the signal ratio in the repeat runs, not every such curve was filed as active; the % refers to the signal ratio; note: potency is the fitted concentration of half-maximal effect). The procedure, abridged:
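Antagonist mode: compounds tested against 1 nM (final) promegestone stimulation in HEK293T cells expressing PR-UAS-bla reporter, 16 hr at 37C, 5% CO2; beta-lactamase activity detected via B/G FRET substrate after 2 hr at room temperature.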

Assay [3] can be described thus: qHTS assay to identify small molecule antagonists of the progesterone receptor (PR) signaling pathway - cell viability counter screen (AID 1346798). Note: series mostly up to about 92 µM; nearly all actives have a fitted effect of over 50% in size. The method in brief: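 Counter screen for cytotoxicity: viability of PR-UAS-bla HEK293T cells was measured with CellTiter-Glo luminescence following 16 hr compound exposure in the presence of R5020.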
Assay [4] is described as follows: qHTS assay to identify small molecule agonists of the progesterone receptor (PR) signaling pathway - cell viability counter screen (AID 1346799; calls by dose curve; note: nearly all actives have a fitted effect of over 45% in size). The method in brief:
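Cells (PR-UAS-bla HEK293T) are plated at 3,000/well in 2% charcoal-stripped FBS medium, rested 6 hr, dosed and incubated 16 hr at 37C. CellTiter-Glo is then added and luminescence measured after 30 min at room temperature.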

Assay [5] is described as follows: qHTS assay to identify small molecule antagonists of the TGF-beta/Smad signaling pathway - cell viability counter screen (AID 1346824). Note: nearly all actives have a fitted effect of over 50% in size. The procedure, abridged:
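SBE-bla HEK 293T cells, incubated overnight, then compound plus 0.25 ng/mL TGF-beta1 (stock added) for 5 hr at 37 C. Viability was read in the same wells by CellTiter-Glo luminescence after 30 min at room temperature.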

Assay [6] is described as follows: qHTS assay to identify small molecule agonists of the TGF-beta/Smad signaling pathway - cell viability counter screen (AID 1346829). Note: top concentration of the series differs between compounds; nearly all actives have a fitted effect of over 45% in size. The procedure, abridged: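 Compound-treated SBE-bla HEK 293T cells (5 hr, 37 C) were assessed for viability with CellTiter-Glo in parallel with the reporter read.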
A short description of assay [7]: qHTS assay to identify small molecule agonists of the TGF-beta/Smad signaling pathway (AID 1346859; active = well fitted activation curve with a large enough effect in the signal ratio in the repeat runs, not every such curve was filed as active; the % refers to the signal ratio; note: series mostly up to about 77 µM). The method in brief: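 Reporter line: HEK 293T with stably integrated SBE-controlled beta-lactamase. Compound exposure lasts 5 hr at 37 C and 5% CO2; substrate loading follows for 2 hr at room temperature, with emission read at 460 and 530 nm.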
For assay [8], the target named is Thyrotropin-releasing hormone receptor (Homo sapiens) (UniProt P34981). Description: qHTS assay to identify small molecule antagonists of the thyrotropin-releasing hormone receptor (TRHR) signaling pathway (AID 1346877; active = well fitted inhibition curve with a large enough effect in the repeat runs, not every such curve was filed as active; note: series mostly up to about 51 µM). The procedure, abridged:
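Intracellular calcium fluorescence, read kinetically every second over 3 min, reports TRH-evoked signalling in HEK293 cells carrying TRHR. Test compounds were added 5 min ahead of a 1 nM TRH challenge.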

For assay [9] the target is unchanged. Description: qHTS assay to identify small molecule agonists of the thyrotropin-releasing hormone receptor (TRHR) signaling pathway (AID 1346891; calls by dose curve;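 note: HEK293 cells expressing TRHR with calcium dye readout; series mostly up to about 58 µM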). The method in brief:
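Cells: TRHR-Hek293, seeded and incubated 18 h. Dye loading: 2 h at 37 °C. Compound added from DMSO stock by pin tool. Read-out: kinetic calcium fluorescence over 3 min.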

Assay [10] can be described thus: Human pregnane X receptor (PXR) small molecule agonists, qHTS cell viability counter screen (AID 1346977). Note: nearly all actives have a fitted effect of over 50% in size. The procedure, abridged: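 Cytotoxicity counter screen run in the same wells as the PXR luciferase assay, using PXR-Luc HepG2 cells in charcoal-stripped serum medium. Viability: CellTiter-Fluor fluorescence after 24hr compound treatment.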
Assay [11] is described as follows: Caspase-3/7 induction in HepG2 cells by small molecules, qHTS assay (AID 1346978). Note: nearly all actives have a fitted effect of over 15% in size. The method in brief: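 Wild-type HepG2 cells, 2,000/well, settled 5 hr at 37 C and 5% CO2, then compound-treated for 17 hr; caspase-3/7 activity read by luminescent Caspase-Glo 3/7 after 30 min at room temperature.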
A short description of assay [12]: Caspase-3/7 induction in CHO-K1 cells by small molecules, qHTS cell viability counter screen (AID 1346979). Note: nearly all actives have a fitted effect of over 35% in size. The procedure, abridged:
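Cytotoxicity counter screen run in parallel with the caspase-3/7 assay: CHO-K1 cells, 16hr compound treatment at 37C, then CellTiter-Fluor for 1hr before fluorescence reading.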

Assay [13] in a line: Caspase-3/7 induction in CHO-K1 cells by small molecules, qHTS assay (AID 1346980). Note: nearly all actives have a fitted effect of over 15% in size. The procedure, abridged: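 Wild-type CHO-K1 cells exposed to compounds for 17hr at 37 C, 5% CO2. Caspase-3/7 activity then measured by Caspase-Glo 3/7 luminescence after 30min at room temperature.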
The target in assay [14] is Acetylcholinesterase (Homo sapiens) (UniProt P22303). Description: Acetylcholinesterase (AChE) small molecule antagonists: enzyme-based qHTS assay (AID 1347397; calls by dose curve; note: nearly all actives have a fitted effect of over 55% in size). The note with it: Potency: AChE enzyme activity inhibition. The method in brief: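 Recombinant human AChE (50 mU/mL) preincubated with compound 30 min at room temperature; acetylthiocholine plus DTNB then added, and thiocholine formation read colorimetrically after 10 min at room temperature. DMSO served as vehicle control.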

The nature of assay [15]: Caspase-3/7 induction in HepG2 cells by small molecules, qHTS cell viability counter screen (AID 1346981). Note: series mostly up to about 92 µM; nearly all actives have a fitted effect of over 30% in size. The procedure, abridged:
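HepG2, WT, 2,000 cells/well; 5 hr pre-incubation 37 C/5% CO2; compound pin-transferred from DMSO; 16 hr exposure; CellTiter-Fluor, 1 hr; fluorescence read.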

In assay [16] the target is Nuclear receptor subfamily 1 group I member 2 (Homo sapiens) (UniProt O75469). Description: Human pregnane X receptor (PXR) small molecule agonists, qHTS assay (AID 1346982). Note: nearly all actives have a fitted effect of over 35% in size. Note: potency is the fitted concentration of half-maximal effect. The procedure, abridged: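 Luciferase signal from ONE-Glo (30 min, room temperature) measured activation of hPXR-driven CYP3A4 reporter expression in PXR-Luc HepG2 cells treated with compounds for 24 hr at 37 C.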

Assay [17] has as its target Nuclear receptor subfamily 1 group I member 2 (Rattus norvegicus) (UniProt Q9R1A7). The assay is described as follows: Rat pregnane X receptor (rPXR) activation by small molecules, qHTS assay (AID 1346983). Note: nearly all actives have a fitted effect of over 20% in size. The note with it: rPXR luciferase reporter cells, One-Glo luminescence, 24 h; max activation: active compounds read high. The procedure, abridged: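 Cell-based rPXR activation assay: rPXR cells, 2,000 per well, rested 5hr at 37 C, then exposed to compounds in DMSO for 24 hr at 37 C. Luciferase activity read by One-Glo luminescence after 30 min at room temperature.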

In assay [18] the target is Nuclear receptor subfamily 1 group I member 2 (Homo sapiens) (UniProt O75469). The assay is described as follows: CYP3A4 induction through human pregnane X receptor (PXR) by small molecules, qHTS assay (AID 1346984). Note: nearly all actives have a fitted effect of over 40% in size. The procedure, abridged:
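Luminescence readout: luciferase signal after One-Glo (30 min, room temperature), following 3 h at 37C with 3uM final Luciferin-IPA P450 substrate. Cells were DPX-2 (HepG2, PXR/CYP3A4-luc co-transfected) dosed for 24 h.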

For assay [19] the target is unchanged. Description: Human pregnane X receptor (PXR) activation by small molecules, qHTS assay (AID 1346985). Note: nearly all actives have a fitted effect of over 40% in size. Note: potency is the fitted concentration of half-maximal effect. The procedure, abridged:
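DPX-2 cells (HepG2 co-transfected with a PXR response element and a CYP3A4-promoter luciferase construct) were seeded at 2,000 per well, rested 5 hr at 37C, then exposed to DMSO-dissolved compounds for 24 hr. Activation was read as luciferase luminescence.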

Assay [20] has as its target Acetylcholinesterase (Homo sapiens) (UniProt P22303). Description: Acetylcholinesterase (AChE) small molecule antagonists: colormetric cell-based qHTS assay (AID 1347395; calls by dose curve; note: nearly all actives have a fitted effect of over 30% in size). The method in brief:
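Cells (SH-SY5Y, 2,000 per well) are seeded and left overnight at 37 C. Compound is added for 30 min, then DTNB and acetylthiocholine for a further 90 min at 37 C before absorbance-based thiocholine detection.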
% is set by controls: 0 for no effect and ±100 for the full control effect.

Thyrotropin-releasing hormone receptor (Homo sapiens), sequence (P34981 whole entry, looked up): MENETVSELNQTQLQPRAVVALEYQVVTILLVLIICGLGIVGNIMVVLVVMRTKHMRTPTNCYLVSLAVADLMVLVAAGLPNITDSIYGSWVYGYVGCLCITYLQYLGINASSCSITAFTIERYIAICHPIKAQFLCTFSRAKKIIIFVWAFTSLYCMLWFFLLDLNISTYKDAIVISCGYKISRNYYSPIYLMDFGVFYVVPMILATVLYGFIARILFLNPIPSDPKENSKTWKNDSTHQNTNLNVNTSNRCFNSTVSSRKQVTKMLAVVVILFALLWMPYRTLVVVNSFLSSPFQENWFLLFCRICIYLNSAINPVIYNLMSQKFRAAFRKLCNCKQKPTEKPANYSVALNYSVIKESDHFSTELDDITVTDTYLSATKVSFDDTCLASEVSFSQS
Acetylcholinesterase (Homo sapiens), sequence (P22303 whole entry, looked up): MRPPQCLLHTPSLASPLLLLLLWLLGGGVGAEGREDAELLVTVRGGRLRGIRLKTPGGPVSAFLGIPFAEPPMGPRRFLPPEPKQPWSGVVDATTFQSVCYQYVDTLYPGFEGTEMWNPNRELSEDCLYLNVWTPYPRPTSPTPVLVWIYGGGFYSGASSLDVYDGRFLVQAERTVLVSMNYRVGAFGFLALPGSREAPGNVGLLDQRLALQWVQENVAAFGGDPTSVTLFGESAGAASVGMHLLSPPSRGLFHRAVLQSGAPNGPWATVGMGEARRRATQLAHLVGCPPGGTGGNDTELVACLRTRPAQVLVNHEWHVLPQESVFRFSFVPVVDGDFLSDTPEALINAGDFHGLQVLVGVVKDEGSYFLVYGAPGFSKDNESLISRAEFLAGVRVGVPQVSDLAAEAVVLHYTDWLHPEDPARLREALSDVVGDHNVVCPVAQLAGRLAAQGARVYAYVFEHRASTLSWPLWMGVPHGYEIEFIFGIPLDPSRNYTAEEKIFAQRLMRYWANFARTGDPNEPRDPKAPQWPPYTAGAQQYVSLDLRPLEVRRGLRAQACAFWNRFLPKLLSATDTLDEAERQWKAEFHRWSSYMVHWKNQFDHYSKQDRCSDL
Nuclear receptor subfamily 1 group I member 2 (Rattus norvegicus), sequence (Q9R1A7 whole entry, looked up): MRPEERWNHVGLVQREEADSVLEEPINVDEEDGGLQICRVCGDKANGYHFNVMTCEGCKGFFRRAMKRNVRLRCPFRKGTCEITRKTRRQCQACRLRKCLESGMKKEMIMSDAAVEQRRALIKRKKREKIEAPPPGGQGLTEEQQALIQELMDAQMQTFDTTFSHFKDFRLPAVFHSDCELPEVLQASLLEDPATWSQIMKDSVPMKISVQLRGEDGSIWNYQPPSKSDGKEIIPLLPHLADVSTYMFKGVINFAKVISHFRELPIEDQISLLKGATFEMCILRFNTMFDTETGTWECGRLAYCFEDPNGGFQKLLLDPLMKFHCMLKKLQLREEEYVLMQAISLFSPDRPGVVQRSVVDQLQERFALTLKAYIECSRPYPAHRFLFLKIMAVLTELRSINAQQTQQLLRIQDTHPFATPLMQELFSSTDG
Progesterone receptor (Homo sapiens), sequence (P06401 whole entry, looked up): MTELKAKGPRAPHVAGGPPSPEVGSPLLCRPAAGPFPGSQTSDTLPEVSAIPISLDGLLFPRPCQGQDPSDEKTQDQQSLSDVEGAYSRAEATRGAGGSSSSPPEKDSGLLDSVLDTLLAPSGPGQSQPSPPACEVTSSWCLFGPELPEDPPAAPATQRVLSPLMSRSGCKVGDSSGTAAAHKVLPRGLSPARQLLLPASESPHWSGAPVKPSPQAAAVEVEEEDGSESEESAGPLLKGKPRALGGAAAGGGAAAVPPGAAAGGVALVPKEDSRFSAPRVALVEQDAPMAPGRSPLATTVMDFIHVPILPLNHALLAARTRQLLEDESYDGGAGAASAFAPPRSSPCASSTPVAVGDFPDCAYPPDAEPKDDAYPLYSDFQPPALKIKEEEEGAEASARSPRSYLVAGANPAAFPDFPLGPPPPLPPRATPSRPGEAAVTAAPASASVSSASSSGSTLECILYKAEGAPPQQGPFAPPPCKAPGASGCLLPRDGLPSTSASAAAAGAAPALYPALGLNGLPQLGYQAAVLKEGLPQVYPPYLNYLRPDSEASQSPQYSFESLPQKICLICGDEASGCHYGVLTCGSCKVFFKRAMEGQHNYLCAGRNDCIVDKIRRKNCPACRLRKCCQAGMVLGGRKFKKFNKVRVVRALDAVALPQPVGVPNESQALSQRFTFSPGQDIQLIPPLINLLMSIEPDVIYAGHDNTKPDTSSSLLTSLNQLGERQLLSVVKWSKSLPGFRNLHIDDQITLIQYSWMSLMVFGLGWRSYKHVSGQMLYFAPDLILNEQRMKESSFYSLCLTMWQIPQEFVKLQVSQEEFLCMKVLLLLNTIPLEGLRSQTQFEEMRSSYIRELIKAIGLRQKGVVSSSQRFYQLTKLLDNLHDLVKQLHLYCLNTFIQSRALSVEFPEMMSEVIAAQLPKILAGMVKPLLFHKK
Nuclear receptor subfamily 1 group I member 2 (Homo sapiens), sequence (O75469 whole entry, looked up): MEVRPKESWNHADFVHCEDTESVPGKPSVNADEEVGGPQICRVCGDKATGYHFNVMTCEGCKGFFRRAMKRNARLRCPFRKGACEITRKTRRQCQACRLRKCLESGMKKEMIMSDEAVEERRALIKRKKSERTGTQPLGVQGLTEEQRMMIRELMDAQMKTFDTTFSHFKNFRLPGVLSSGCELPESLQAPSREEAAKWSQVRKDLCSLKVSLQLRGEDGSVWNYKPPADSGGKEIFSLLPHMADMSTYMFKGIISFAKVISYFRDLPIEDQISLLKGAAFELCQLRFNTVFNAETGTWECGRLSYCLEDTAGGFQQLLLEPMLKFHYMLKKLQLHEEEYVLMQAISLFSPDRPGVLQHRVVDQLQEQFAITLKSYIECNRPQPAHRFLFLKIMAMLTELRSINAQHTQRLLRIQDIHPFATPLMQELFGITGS

Take `CCCCc1c(C)nc(NCC)[nH]c1=O`: the Potency result in assay [1], in assay [2], in assay [3], in [4], in [5] and in [10] was “inactive” throughout. Moreover, the Potency entry in assay [11], in assay [12], in assay [13] and in assay [14] was “inactive” throughout. For the same molecule, the molecule was classed as inactive in assay [6], in assay [7], in [8] and in assay [9].
Take `Cc1ncsc1CCCl`: the Potency result in assay [1], in assay [2], in assay [3], in assay [4], in [5] and in assay [10] was “inactive” each time. The Potency entry in [11], in assay [12], in [13], in [15], in [16] and in [18] was “inactive” in each case. The Potency entry in assay [19], in assay [20] and in assay [14] was “inactive” each time. Also, the call in assay [7], in assay [8] and in assay [9] was inactive. Besides, in assay [17], the max activation was -0.969%.
`COc1cc2c(cc1OC)[C@@]13CCN4CC5=CCO[C@H]6CC(=O)N2[C@H]1[C@H]6[C@H]5C[C@H]43`: the Potency result in [1], in [2], in assay [3], in assay [4], in assay [5] and in assay [10] was “inactive” each time. For the same molecule, the Potency result in [11], in [12], in [13], in assay [15], in assay [18] and in assay [20] was “inactive” each time. Besides, the Potency entry in [14] is “inactive”. For the same molecule, the molecule was called inactive in assay [7], in [8] and in assay [9]. Besides, in assay [16], the Potency is 21.7 µM (active). In assay [17], the max activation is -4.15%.
Consider `CC(C)(C)OC(=O)c1ncn2c1[C@@H]1CCCN1C(=O)c1c(Br)cccc1-2`, for which the Potency entry in assay [1], in assay [2], in assay [3], in assay [4], in assay [5] and in assay [10] was “inactive” each time. For the same molecule, the Potency entry in [11], in assay [12], in assay [13], in [15] and in [20] was “inactive” in each case. Also, the outcome in assay [6], in [8] and in assay [9] was inactive. The Potency was 13.3 µM (active) in [16] and 15.8 µM (active) in [19]. The max activation in assay [17] is -1.76%.
Consider `Cc1cnc[nH]1`, for which the Potency result in [1], in [2], in assay [3], in assay [4], in assay [5] and in assay [10] was “inactive” each time. In addition, the Potency entry in assay [11], in assay [12], in assay [13], in assay [15], in assay [16] and in [14] was “inactive” throughout. For the same molecule, the outcome in assay [7], in assay [8] and in assay [9] was inactive.
With `N#CCCC#N`, the Potency result in assay [1], in [2], in assay [3], in assay [4], in [5] and in [10] was “inactive” in each case. Further, the Potency entry in assay [11], in assay [12], in assay [13], in assay [15], in assay [16] and in [20] was “inactive” each time. For the same molecule, in assay [14], the Potency entry was “inactive”. Besides, the molecule was classed as inactive in assay [7], in [8] and in [9].
`O=P(O)(Oc1ccccc1)Oc1ccccc1`: the Potency entry in assay [1], in [2], in assay [3], in assay [4], in assay [5] and in [10] was “inactive” each time. Further, the Potency result in assay [11], in [12], in assay [13], in assay [16], in assay [20] and in [14] was “inactive” in each case. The outcome in [7], in [8] and in [9] was inactive.
Regarding `O=C(Nc1ccccc1)c1ccccc1I`, the Potency result in assay [1], in [3], in assay [4], in assay [5], in assay [10] and in assay [11] was “inactive” in each case. Besides, the Potency result in [13], in assay [15], in assay [20] and in [14] was “inactive” throughout. Further, the Potency in [2] is 54.5 µM (active); in assay [16], 68.6 µM (active). The call in assay [6], in assay [7], in assay [8] and in [9] was inactive.
